ELG1 genotoxic: qHTS screen for small molecules that induce genotoxicity in human embryonic kidney (HEK293T) cells expressing luciferase-tagged ELG1; HEK293T ELG1-luciferase reporter, luminescence, 16 h; Potency, µM (series often up to 46 µM), most hits filed as activators; actives 1.3% (n = 330,000); AID 504466, 2011; also: nearly all actives have a fitted effect of over 60% in size
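16 hr compound incubation (37 °C, 5% CO2) of HEK293T cells carrying luciferase-tagged ELG1; luciferase then measured by ONE-Glo luminescence after 30 min at RT.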
SMN2 splice enh: qHTS Assay for Enhancers of SMN2 Splice Variant Expression | HEK293 SMN2-luciferase splicing reporter, luminescence, 30-36 h | Potency, µM (titrated, usually from 46.1 µM), hits mostly activators | actives 2.8% (n = 210,000); also: nearly all actives have a fitted effect of over 55% in size
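HEK293 cells carry an SMN2 minigene-luciferase reporter in which exon 7 inclusion puts luciferase in frame. Cells were seeded at 2000 cells/well, attached for 10-12 hours, then exposed to compounds for 30-36 hours at 37C before ONE-Glo luminescence.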
Luc counter: Counterscreen for Luciferase (Kinase-Glo TM) Inhibition; Luciferin 4-monooxygenase (Photuris pensylvanica), Q27757; Kinase-Glo luciferase, ATP luminescence, 8 min; Potency, µM (doses to about 38.3 µM), usual class: inhibitors; actives 0.28% (n = 200,000); AID 1379, 2008; also: nearly all actives have a fitted effect of over 60% in size
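Compounds were added to a substrate mix at pH 7.2 (50 mM imidazole, 10 uM ATP, within the enzyme's linear range), followed by Kinase-Glo detection reagent; luminescence was measured after 8 minutes at ambient temperature.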
Rab9 promoter act: qHTS Assay for Rab9 Promoter Activators | Huh7 Rab9 promoter-luciferase reporter, luminescence, 24 h | Potency, µM (titrated, usually from 9.22 µM), usual class: activators | actives 2.8% (n = 320,000); also: nearly all actives have a fitted effect of over 60% in size
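Cells were plated at 1500 per well in reduced-serum medium with 10% FBS and left 2 h. Compound in DMSO was then added for 24 h at 37 °C. Reporter signal was read by luminescence after 10 min with luciferase detection reagent.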
NPC1 prom act: qHTS Assay for NPC1 Promoter Activators. Huh7 NPC1 promoter luciferase reporter, 24 h. Potency, µM (titrated, usually from 9.22 µM), most hits filed as activators. actives 2.4% (n = 320,000); also: nearly all actives have a fitted effect of over 60% in size
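Luminescence from an NPC1 promoter-driven luciferase reporter in stably transfected Huh7 cells was measured after 24 h compound treatment at 37 °C, followed by 10 min ambient incubation with luciferase detection reagent.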
FLuc counter: qHTS profiling assay for firefly luciferase inhibitor/activator using purifed enzyme and Km concentrations of substrates (counterscreen for miR-21 project). Luciferin 4-monooxygenase (Photinus pyralis), P08659. purified FLuc, Km substrates, luminescence inhibition. Potency, µM (highest dose often 57.5 µM), hits mostly inhibitors. actives 6.9% (n = 360,000). AID 588342, 2011; also: nearly all actives have a fitted effect of over 55% in size
Target sequence (P08659 whole entry, looked up): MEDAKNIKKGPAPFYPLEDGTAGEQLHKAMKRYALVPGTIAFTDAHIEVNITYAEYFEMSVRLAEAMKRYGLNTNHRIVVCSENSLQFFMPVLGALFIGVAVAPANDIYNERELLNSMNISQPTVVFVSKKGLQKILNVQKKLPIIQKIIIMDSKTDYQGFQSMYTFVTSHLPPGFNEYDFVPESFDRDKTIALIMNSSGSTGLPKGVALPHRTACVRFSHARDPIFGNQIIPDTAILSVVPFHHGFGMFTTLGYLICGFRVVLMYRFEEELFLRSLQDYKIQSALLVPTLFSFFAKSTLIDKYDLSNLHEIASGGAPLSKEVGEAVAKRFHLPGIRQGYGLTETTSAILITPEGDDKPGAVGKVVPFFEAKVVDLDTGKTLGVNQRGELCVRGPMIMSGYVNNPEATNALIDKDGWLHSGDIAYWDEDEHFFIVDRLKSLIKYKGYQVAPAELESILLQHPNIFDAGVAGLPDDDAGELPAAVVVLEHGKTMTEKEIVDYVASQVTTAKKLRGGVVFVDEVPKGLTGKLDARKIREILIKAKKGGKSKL
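Purified P. pyralis luciferase (10nM final) with 10uM D-luciferin and 10uM ATP (Km levels) in 50mM Tris acetate pH 7.5, 10mM Mg acetate, 0.01% Tween-20, 0.05% BSA; qHTS 6-point titration, ~60 µM downward; luminescence read.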
A number is an active result; - = inactive; ? = inconclusive; . = no result given; [ ] = remark or other dose. Rows were chosen to be rich in hits. Some 7.5% of all compounds tested hit in one or more screens of this group. Calls follow the shape of the dose curve; as a rule, active = well fitted curve in the direction sought with a large enough effect; inconclusive = small, poorly fitted or top-dose-only effect, or another doubt; inactive = no such curve, though single readings can be large; an effect the other way counts as inactive or inconclusive.

SMILES	ELG1 genotoxic	SMN2 splice enh	Luc counter	Rab9 promoter act	NPC1 prom act	FLuc counter
Cc1ccccc1C(=O)Nc1cccc(-c2nc3cccnc3s2)c1	.	.	.	.	.	-
Cc1ccccc1N1CCN(CC(=O)Nc2ccccc2C(=O)NC2CC2)CC1	-	.	.	-	-	.
CCC(=O)NCCc1nc2cc(NC(=O)c3ccc(Cl)cc3)ccc2n1C	?	.	.	0.63µM	1.8µM	11µM
O=C(/C=C/c1ccccc1Br)c1ccc2c(c1)OCO2	-	.	.	-	-	12µM
COc1ccc(Nc2nnc(-c3ccc(O)cc3)c3ccccc23)cc1	?	-	-	-	-	23.9µM
COc1cccc(/C=N/Nc2ncnc(N)c2[N+](=O)[O-])c1OC	?	3.16µM	-	0.562µM	1.78µM	4.78µM
COc1ccc(OC)c(CNc2ccc3c(c2)nc(C)n3C)c1	-	.	.	-	-	-
C/C(=N\Nc1ccc(C(=O)O)cc1)c1ccc(Cl)s1	-	.	.	0.282µM	0.398µM	0.953µM
Cc1ccc(NC(=O)CSc2nc3nccnc3c(=O)n2CCc2c[nH]c3ccccc23)cc1	.	.	.	.	.	-
Cc1ccc(C(=O)Nc2nc(-c3ccc(F)cc3)cs2)o1	-	.	.	-	-	30.1µM
O=C(NCc1ccco1)c1sc2cc(F)ccc2c1Cl	-	12.6µM	-	-	-	15.1µM
Cc1ccc(O)c(N=Nc2nccs2)c1	23.1µM	.	.	-	-	9.53µM
N#C/C(=C\c1ccc(F)cc1)C(=O)Nc1ccccn1	-	.	.	-	-	12µM
CCc1cccc(C)c1NC(=O)CN(C)S(=O)(=O)c1ccc(-c2ccc(=O)[nH]n2)s1	-	.	.	-	-	-
O=c1/c(=C/c2ccco2)sc2nc(-c3ccccc3Br)nn12	-	-	-	-	-	6.7µM
COc1ccc(C(=O)c2ccc(Cl)cc2)cc1	21µM	-	-	-	-	?
CC1=NNC(=O)C1CC(=O)N/N=C/C(Br)=C/c1ccccc1 (stereo unspecified)	-	.	.	-	-	-
CCOC(=O)c1cc(-c2ccc(F)cc2)n(CCC(=O)NCc2ccc(C)cc2)c1C	.	.	.	.	.	-
Cc1nn(-c2ccc(N3CCCC3)nn2)c(C)c1CCC(=O)Nc1ccccc1	.	.	.	.	.	-
COc1cccc(Nc2nc(-c3cccnc3)cs2)c1	?	.	.	?	?	4.78µM
CCSc1ncc(Cl)c(C(=O)N(Cc2ccccc2Cl)C2CCS(=O)(=O)C2)n1 (stereo unspecified)	.	-	.	.	.	-
CC(=O)Nc1ccccc1-c1nc2ccccc2n(C(C)C(=O)c2ccc(C)c(C)c2)c1=O (stereo unspecified)	.	.	.	.	.	-
COc1ccc(-c2cc(-c3cccs3)c(C#N)c(SCC(=O)NCc3ccco3)n2)cc1	?	-	-	-	-	12µM
Cc1ccc(-n2nnc(-c3ccnc4ccccc34)n2)cc1	13µM	.	.	4.5µM	3.2µM	1.9µM
COc1cc(-c2nnc(SCC(=O)c3ccc(C)cc3)o2)cc(OC)c1OC	-	-	-	-	-	-
SMILES	ELG1 genotoxic	SMN2 splice enh	Luc counter	Rab9 promoter act	NPC1 prom act	FLuc counter
CCOc1ccc(NC(=O)CCC(=O)NNC(=O)c2ccco2)cc1	-	-	-	-	-	-
O=C(NC1=NCCS1)c1sc2cc(F)ccc2c1Cl	?	7.08µM	-	2.24µM	5.01µM	2.39µM
Cc1ccc(C)c(Nc2nc(-c3cccnc3)cs2)c1	-	.	.	-[1.84 µM]	-	?
CC(C)Oc1cccc(C(=O)Nc2ccc(CN3CCOCC3)cc2)c1	-	-	-	-	-	12µM
CC(C)c1ccc(-c2c(C#N)c(N)nc(SCC(=O)N3CCCCCC3)c2C#N)cc1	-	-	-	-	-	-
FC(F)(F)c1cnc2c(-c3ccc(Cl)cc3Cl)noc2c1	-	-	-	-	-	-
